Sampled rows, rich in hits. Any-hit rate of the full collection: about 0.49%.
EPAC2 ag – agonists of human EPAC2 (RAPGEF4); Q8WZA2; EPAC2 activation, biochemical qHTS; response scale: 100% = 6.5 mM cAMP response; Potency, µM (series often up to 154 µM), hits mostly activators; 0.079% of 360,000 active; note: nearly all actives have a fitted effect of over 50% in size
Target sequence (Q8WZA2 whole entry, looked up): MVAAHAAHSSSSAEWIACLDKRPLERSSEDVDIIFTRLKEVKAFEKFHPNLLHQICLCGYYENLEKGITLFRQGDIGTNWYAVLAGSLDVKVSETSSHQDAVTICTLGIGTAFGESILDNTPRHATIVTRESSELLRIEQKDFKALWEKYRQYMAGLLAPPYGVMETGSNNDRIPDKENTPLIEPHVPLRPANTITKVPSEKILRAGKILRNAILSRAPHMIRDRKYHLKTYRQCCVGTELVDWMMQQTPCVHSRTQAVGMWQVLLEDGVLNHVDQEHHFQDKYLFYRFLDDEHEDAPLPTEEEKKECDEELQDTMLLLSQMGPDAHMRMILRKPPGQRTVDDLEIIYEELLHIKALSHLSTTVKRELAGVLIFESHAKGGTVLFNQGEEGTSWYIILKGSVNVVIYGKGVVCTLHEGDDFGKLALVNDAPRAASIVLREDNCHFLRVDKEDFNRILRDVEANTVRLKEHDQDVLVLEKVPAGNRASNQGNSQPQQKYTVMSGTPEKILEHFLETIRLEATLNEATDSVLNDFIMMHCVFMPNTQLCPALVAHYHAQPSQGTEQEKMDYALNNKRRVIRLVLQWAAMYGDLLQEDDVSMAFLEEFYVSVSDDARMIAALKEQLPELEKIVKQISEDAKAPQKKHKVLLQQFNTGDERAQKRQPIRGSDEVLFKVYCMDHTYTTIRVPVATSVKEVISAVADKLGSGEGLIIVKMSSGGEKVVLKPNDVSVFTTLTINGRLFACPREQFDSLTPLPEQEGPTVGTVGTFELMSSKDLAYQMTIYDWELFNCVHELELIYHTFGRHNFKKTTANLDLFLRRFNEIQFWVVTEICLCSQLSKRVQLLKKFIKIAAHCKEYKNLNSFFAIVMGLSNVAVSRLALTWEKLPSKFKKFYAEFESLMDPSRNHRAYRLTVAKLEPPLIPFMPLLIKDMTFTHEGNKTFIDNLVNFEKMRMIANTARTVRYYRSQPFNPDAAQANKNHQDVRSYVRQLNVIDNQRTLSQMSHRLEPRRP
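Setup: EPAC2 100 nM, labeled Rap1B complex 250 nM, free GDP 50 uM. Compound titrations pinned in, brief spin, 5 min room temperature incubation. Kinetic fluorescence read over 30 min, normalized to 6.5 mM cAMP.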
EPAC1 agonist – activates human EPAC1 exchange factor; O95398; EPAC1 agonist qHTS, biochemical assay; response scale: 100% = response to 6.5 mM cAMP; Potency, µM (highest dose often 154 µM), actives largely listed as activators; 0.073% of 360,000 active; note: nearly all actives have a fitted effect of over 60% in size
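Compounds were pinned as a concentration titration into mixtures of EPAC1 (100 nM), BODIPY-GDP-loaded Rap1B (250 nM) and GDP (50 uM). After 5 min at room temperature, fluorescence was followed for 30 min; activity was scaled to 6.5 mM cAMP.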
USP1-UAF1 inh – USP1/UAF1 (human) deubiquitinase inhibition. Potency, µM (top dose mostly 57.1 µM), actives largely listed as inhibitors. O94782. 0.23% of 390,000 active. recombinant USP1/UAF1, Ub-Rhodamine cleavage fluorescence; note: nearly all actives have a fitted effect of over 60% in size
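USP1/UAF1 complex (1 nM) preincubated 15 min at room temperature with compound, then Ub-Rho substrate (150 nM final) added. Kinetic fluorescence at 480/540 nm over 6 reads at 60 s intervals; 50 mM HEPES pH 7.8, 0.5 mM EDTA, 0.1 mg/ml BSA, 1 mM TCEP, 0.01% Tween-20.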
EPAC1 antagonist – blocks human EPAC1 exchange factor | O95398 | EPAC1 GEF assay, Rap1b-BODIPY-GDP exchange fluorescence | Potency, µM (top dose mostly 115 µM), hits mostly inhibitors | 0.14% of 360,000 active | AID 720709; note: nearly all actives have a fitted effect of over 50% in size
EPAC2 antagonist – antagonists of human EPAC2 | Potency, µM (doses to about 114 µM), usual class: inhibitors | EPAC2 GEF exchange of Rap1B-BODIPY-GDP, fluorescence | Q8WZA2 | 0.18% of 360,000 active | AID 720708; note: nearly all actives have a fitted effect of over 45% in size
Numbers stand for hits; n = inactive; u = inconclusive; x = no result shown. Calls come from the whole dose curve; as a rule, active = well fitted curve in the direction sought with a large enough effect; inconclusive = small, poorly fitted or top-dose-only effect, or another doubt; inactive = no such curve, though single readings can be large; an effect the other way counts as inactive or inconclusive.

SMILES	EPAC2 ag	EPAC1 agonist	USP1-UAF1 inh	EPAC1 antagonist	EPAC2 antagonist
N#C/C(=C/c1ccc(N2CCOCC2)o1)C(=O)Nc1ccccc1	100µM	100µM	25µM	n	n
O=C(NN=Cc1ccc(O)c(O)c1)c1ccccc1	n	n	x	n	n
O=C(O)c1cccc(N2C(=O)c3cc([N+](=O)[O-])cc4cc([N+](=O)[O-])cc(c34)C2=O)c1	n	n	n	n	50µM
CCOc1ccc(NC(=O)CCS(=O)(=O)c2ccc3nc(C)sc3c2)cc1	x	x	n	x	x
O=C(Nc1cccc(Cl)c1)N(Cc1nc2ccccc2c(=O)[nH]1)Cc1cccs1	n	89.1µM	n	n	n
O=C1CC(=O)N(Cc2ccco2)C(=S)N1	n	n	n	44.7µM	n
Cc1ccc(Cn2nc3c4cc(F)ccc4n(Cc4ccc(F)cc4)cc-3c2=O)cc1	n	n	n	n	n
CCCC(=O)O[C@@H]1C[C@@H](C)N(C(=O)c2ccccc2)c2ccc(C)cc21	n	n	n	n	20µM
O=C(O)Cc1ccc(C(=O)c2ccc(Cl)cc2Cl)s1	n	n	n	n	35µM
O=C1NC(=S)S/C1=C\c1coc2ccc(O)cc2c1=O	n	n	n	56µM	35µM
N#Cc1cc(C(=O)c2ccccc2O)cn(-c2nccs2)c1=O	100µM	89.1µM	28.2µM	n	n
Cc1cc2nc3c(=O)n(CCc4ccccc4)c(=O)[nH]c3nc2cc1N	100µM	u	18µM	n	n
Nc1c(N2CCCC2)cc(Cl)c2nonc12	u	n	16µM	u	u
CCOc1ccc(Br)cc1C1=NN(C(C)=O)C(c2ccc([N+](=O)[O-])s2)O1 (stereo not drawn)	n	n	22.4µM	n	n
C[n+]1cccc2c(Br)ccc([O-])c21	u	n	5µM	u	u
Nc1ccc(S(=O)(=O)Nc2nccs2)cc1N=Nc1ccccc1[N+](=O)[O-]	n	n	n	u	10µM
COc1ccc2cc3[n+](cc2c1O)CCc1cc2c(cc1-3)OCO2	n	n	x	u	89.1µM
CCN1C(=O)C(=CC=CN(C)c2ccccc2)SC1=S	89µM	u	u	n	n
COc1cccc(N2CCN(C(=O)C3CCN(S(=O)(=O)c4cn(C)cn4)CC3)CC2)c1	x	x	n	x	x
CCOC(=O)c1cc2c(=O)n3ccccc3nc2n(CC2CCCO2)c1=NC(=O)c1ccccc1OCC (stereo not drawn)	x	x	n	x	x
Cc1c(-c2nsc(NC(=O)c3ccccc3)n2)nnn1-c1ccc(C(F)(F)F)c(Cl)c1	x	x	n	x	x
Cc1ccc(NC2=C(Cl)C(=O)c3ccccc3C2=O)cc1	n	n	n	n	n
CC[N+]1(C)CCC(=C2c3ccccc3CC(=O)c3sccc32)CC1 (stereo not drawn)	n	n	n	n	n
CCOC(=O)c1c(CN(C)C)n(C)c2c(O)c(N=NC(N)=O)c3ccc(Br)cc3c12	n	n	35µM	n	n
Cc1onc(-c2ccc(Br)cc2)c1C(=O)Nc1ccc(Br)cc1F	x	x	n	x	x
SMILES	EPAC2 ag	EPAC1 agonist	USP1-UAF1 inh	EPAC1 antagonist	EPAC2 antagonist
COc1ccc(C(=O)c2ccc(Cl)cc2)c2ccccc12	n	n	n	n	u
COc1ccc(S(=O)(=O)N2CCC3(CC2)OCCN3S(=O)(=O)c2ccc(OC)cc2)cc1	n	n	n	n	n
O=c1ccc2c(-c3ccccc3)c3ccc(O)cc3oc-2c1	n	u	3.55µM	n	n
Cc1ccc(CNc2ccc3c(c2)OCO3)cc1	n	n	28.2µM	n	n
CCCCCCN1C=CC=C/C1=C/C=C(C#N)C#N	n	n	u	89µM	n
Cc1ccc(C2CC(c3cccs3)=NN2C(=O)CSc2nc(=O)n3cc(C)ccc3n2)cc1 (stereo not drawn)	n	112µM	n	n	n
Cc1ccc(S(=O)(=O)/N=C2\C=C(Nc3cccc(C(=O)O)c3)C(=O)c3ccccc32)cc1	n	n	14.1µM	n	u
CN1C/C(=C\c2ccc(N3CCOCC3)cc2)C(=O)/C(=C/c2ccc(N3CCOCC3)cc2)C1	u	n	u	n	n
N#C/C(=C/c1ccc(N2CCCCC2)o1)c1cccc(F)c1	n	n	18µM	n	n
CCCCOC(=O)c1ccc(Nc2nc3ccc(C(=O)c4ccccc4)cc3n3cnnc23)cc1	x	x	n	x	x
COc1ccc(-n2nnnc2C2CCN(S(=O)(=O)c3ccc(NC(C)=O)cc3)CC2)cc1	x	x	n	x	x

Source: PubChem BioAssay
